Most compounds without a hit are left out; they make up all but 1.5% or so of the library.
FBPA coupling cs – qHTS Assay for Inhibitors of Fructose-1,6-bisphosphate Aldolase from Giardia Lamblia: Coupling assay counterscreen | coupling enzyme system counterscreen, AmpLite Red fluorescence | activity change, negative = inhibition, % at 58.2 µM, hits read low | 290,000 tested, 0.67% active | AID 2472, 2010; in the data active = activity change below about -30%
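Compounds tested against the coupling enzymes alone at 57.5 uM final; readout was AmpLite Red fluorescence (525/598 nm) after 20 min at RT.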
Giardia kill – Small Molecules that selectively kill Giardia lamblia: qHTS; activity change, % at 7.66 µM, hits read low; 340,000 tested, 0.15% active; Giardia lamblia trophozoite viability; in the data active = activity change below about -80%; inconclusive = between about -30% and that limit;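 also: parasites exposed to compound for two days anaerobically before the ATP read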
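Compounds were tested on trophozoites seeded at 100 cells/well and held 48 hrs at 37 deg C anaerobically. An ATP-based luminescent kit measured the remaining live cells.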
TrxR1 substrate – qHTS Assay for Substrates of Mammalian Selenoprotein Thioredoxin Reductase 1 (TrxR1): qHTS; Thioredoxin reductase 1, cytoplasmic (Rattus norvegicus), O89049; purified TrxR1 substrate turnover, NADPH consumption readout; Potency, µM (top dose mostly 114 µM), inactives show at the highest dose activity change, negative = substrate turnover; 390,000 tested, 0.01% active; AID 588456, 2011; also: potency is read from the fitted curve at half-maximal effect; nearly all actives have a fitted effect of over 50% in size
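Rat TrxR1, dispensed at 90 nM, was prereduced with 400 uM NADPH (final) for 5 min at ~22 deg C, then incubated with compound 15 min before 400 uM selenite. A first-read NADPH fluorescence drop versus no-compound background flagged substrates.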
GALK inhibitor – qHTS Assay for Inhibitors of Human Galactokinase (GALK) | Purified GALK, Kinase-Glo residual ATP luminescence | Potency, µM (titrated, usually from 57.5 µM), for inactives: at the highest dose activity change, negative = inhibition, usual class: inhibitors | 270,000 tested, 0.007% active | AID 1868, 2009; also: potency is read from the fitted curve at half-maximal effect
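The enzyme phosphorylates galactose (100 uM) using ATP (35 uM); inhibition is detected as higher residual ATP, quantified by bioluminescence after 1 h reaction at room temperature, pH 8.0.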
PI4K2A inh – qHTS for small molecular inhibitors of PI4K2A. 420,000 tested, 0.13% active. purified PI4K2A, ADP-Glo luminescence, 1 h; stronger effect = lower value. activity change, negative = inhibition, % at 76.9 µM; in the data active = activity change below about -50%; inconclusive = mostly about -30% to -49%;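 also: -100% = wells without enzyme as full effect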
Target sequence (Q9BTU6 whole entry, looked up): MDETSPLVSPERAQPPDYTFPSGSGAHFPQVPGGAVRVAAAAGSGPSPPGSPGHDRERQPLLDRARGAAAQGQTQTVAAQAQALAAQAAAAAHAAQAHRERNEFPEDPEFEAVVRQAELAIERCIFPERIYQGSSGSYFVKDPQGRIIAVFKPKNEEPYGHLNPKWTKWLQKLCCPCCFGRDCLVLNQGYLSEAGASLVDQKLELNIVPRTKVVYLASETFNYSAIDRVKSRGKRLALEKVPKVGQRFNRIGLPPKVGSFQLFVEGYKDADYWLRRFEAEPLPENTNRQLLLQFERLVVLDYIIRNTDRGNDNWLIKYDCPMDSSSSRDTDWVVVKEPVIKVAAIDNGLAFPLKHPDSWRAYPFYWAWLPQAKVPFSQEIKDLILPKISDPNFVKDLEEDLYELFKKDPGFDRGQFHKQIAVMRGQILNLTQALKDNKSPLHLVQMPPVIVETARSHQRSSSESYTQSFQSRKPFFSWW
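Compounds are screened against recombinant PI4K2A using PI as substrate and ATP, the latter dispensed at 300 microM. Reactions run one hour at ambient temperature before ADP-Glo detection; full inhibition defined by wells lacking enzyme.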
rTrxR1 inhibitor – qHTS Assay for Inhibitors of Mammalian Selenoprotein Thioredoxin Reductase 1 (TrxR1): qHTS. Thioredoxin reductase 1, cytoplasmic (Rattus norvegicus), O89049. recombinant rTrxR1, NADPH fluorescence consumption, selenite substrate. Potency, µM (highest dose often 114 µM), inactives show top-dose activity change, negative = inhibition, hits mostly inhibitors. 390,000 tested, 1% active; also: potency is read from the fitted curve at half-maximal effect; nearly all actives have a fitted effect of over 65% in size
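Rat TrxR1 (90 nM in the dispensed reagent) was pre-reduced with 400 uM NADPH for 5 min at room temperature, then incubated with compound for 15 min. After 400 uM selenite was added, NADPH fluorescence (Ex 340/Em 450 nm) was followed for 8 min.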
The depositor's hits bear a star; [ ] = dose if it differs, or a comment. Unless noted, calls follow the shape of the dose curve; as a rule, active = well fitted curve in the direction sought with a large enough effect; inconclusive = small, poorly fitted or top-dose-only effect, or another doubt; inactive = no such curve, though single readings can be large; an effect the other way counts as inactive or inconclusive. Unless noted, % is scaled to controls: 0 for no effect and ±100 for the full control effect.

For Cc1cc(Br)ccc1-n1[nH]c(C)c(C=Nc2cccc3nsnc23)c1=O the results were FBPA coupling cs -30, Giardia kill 0, TrxR1 substrate -4%[57.1 µM], GALK inhibitor 3%, PI4K2A inh -54* and rTrxR1 inhibitor -82%.
CCC[C@H]1[C@@H](OC(=O)NCc2ccccc2)CC[C@@]23CCCN2C(=O)CCC[C@@H]13 was read as PI4K2A inh 1.
For CCN(CC)c1ccc(C(=C2C=CC(=[N+](CC)CC)C=C2)c2ccc(N(CC)CC)cc2)cc1 the results were Giardia kill -4, TrxR1 substrate 3%, PI4K2A inh -71* and rTrxR1 inhibitor inconclusive.
For COc1ccc2c(c1)CCc1cn3nc(C)cc3nc1-2 the results were FBPA coupling cs -45*, Giardia kill -17, TrxR1 substrate 4%[57.1 µM], GALK inhibitor 10%, PI4K2A inh -5 and rTrxR1 inhibitor inconclusive.
Screening COc1c(O)cc2c(c1O)[C@@H]1O[C@H](CO)[C@@H](O)[C@H](O)[C@H]1OC2=O returned FBPA coupling cs -1, Giardia kill -18, TrxR1 substrate -1%, GALK inhibitor -1%, PI4K2A inh -4 and rTrxR1 inhibitor 1%.
For O=C(Cc1ccc(Oc2ccccc2)cc1)NO the results were TrxR1 substrate -3% and rTrxR1 inhibitor 4%.
Screening CCOC(=O)/C=C/C(=O)OCC(=O)Nc1ccc(C)cc1 returned FBPA coupling cs 0, Giardia kill -15, TrxR1 substrate 14%, GALK inhibitor -3%, PI4K2A inh -2 and rTrxR1 inhibitor 40µM*.
CN(C)c1ccc(/C=C/c2ccnc3ccc(O)cc23)cc1 was read as TrxR1 substrate -8% and rTrxR1 inhibitor 3%.
Cc1cc(SCC(=O)N/N=C/c2ccc(O)c(O)c2O)c(C)cc1Br was read as FBPA coupling cs -32*, Giardia kill -4, TrxR1 substrate -13%, GALK inhibitor 0%, PI4K2A inh -2 and rTrxR1 inhibitor -28%.
`COc1ccc(N2C(=O)CC(Sc3nnc(-c4ccccc4F)n3C)C2=O)cc1` (centres undefined) gave FBPA coupling cs 2, Giardia kill 6, TrxR1 substrate 0%, GALK inhibitor 5%, PI4K2A inh -3 and rTrxR1 inhibitor 32µM*.
CC(C)CN(CC(C)C)c1ccc(/C=C/c2ccnc3ccccc23)cc1 was read as TrxR1 substrate 8%[0.0914 µM] and rTrxR1 inhibitor 9%.
`Cc1c(C(=O)O)oc2c1/C(=N\O)CCC2` gave FBPA coupling cs 3, Giardia kill 3, TrxR1 substrate -7%, GALK inhibitor -1%, PI4K2A inh 58 and rTrxR1 inhibitor 12%[57.1 µM].
Screening C=C1C(=O)O[C@@H]2[C@@H]1CC/C(C)=C\CC[C@@]1(C)O[C@H]21 returned FBPA coupling cs 4.
`C[N+]1(CC(=O)c2ccc(Br)cc2)CCOCC1` gave TrxR1 substrate 6% and rTrxR1 inhibitor 23%.
For O=C(CSc1nc2ccccc2c(=O)n1CCC(=O)N1CCN(c2ccccc2)CC1)NCC1CCCO1 (centres undefined) the results were FBPA coupling cs 1, Giardia kill 0, TrxR1 substrate 9%[57.1 µM], GALK inhibitor -2%, PI4K2A inh -7 and rTrxR1 inhibitor 16%[57.1 µM].
For O=C(NC(=S)Nc1ccc(S(=O)(=O)N2CCCC2)cc1)c1cccs1 the results were FBPA coupling cs 2, Giardia kill -15, TrxR1 substrate -7%, GALK inhibitor -1%, PI4K2A inh 2 and rTrxR1 inhibitor 20µM*.
For CC(=O)SC(C[N+](=O)[O-])c1cn(C(C)=O)c2ccccc12 (centres undefined) the results were FBPA coupling cs 0, Giardia kill -4, TrxR1 substrate 2%, GALK inhibitor -1%, PI4K2A inh -2 and rTrxR1 inhibitor 18µM*.
For Cc1oc(=O)c(NC(=O)c2ccccc2)cc1C(=O)c1ccccc1 the results were FBPA coupling cs -1, Giardia kill -9, TrxR1 substrate -8%, GALK inhibitor 4%, PI4K2A inh 10 and rTrxR1 inhibitor 40µM*.
For CN(C)c1ccc(/C=C2/CCCc3c2nc2ccccc2c3C(=O)O)cc1 the results were TrxR1 substrate -1% and rTrxR1 inhibitor inconclusive.
`CCCS(=O)(=O)c1nnnn1-c1cccc(OC)c1` gave FBPA coupling cs 2, Giardia kill -8, TrxR1 substrate 10%, GALK inhibitor -1%, PI4K2A inh 61 and rTrxR1 inhibitor 3.5µM*.
CCN1CCN(CCC(=O)Nc2ccc(Br)cc2)CC1 was read as FBPA coupling cs 0, Giardia kill -8, TrxR1 substrate -2%, GALK inhibitor 3%, PI4K2A inh -6 and rTrxR1 inhibitor -1%.
N#Cc1ccccc1/C=N/Nc1nc(-c2ccccc2)c2cc(Br)ccc2n1 was read as FBPA coupling cs 2, Giardia kill -14, TrxR1 substrate 4%, GALK inhibitor 0%, PI4K2A inh 10 and rTrxR1 inhibitor 14%.
For C=CCN1c2ccccc2[C@]23C[C@@H](C(=O)OC)N(S(=O)(=O)c4cccs4)C2=NC(C(=O)OC)=C(C(=O)OC)[C@H]13 the results were FBPA coupling cs 0.
`O=C(CN1CCN(C(=O)c2ccco2)CC1)Nc1ccccc1` gave FBPA coupling cs -1, Giardia kill 14, TrxR1 substrate 7%, GALK inhibitor -1%, PI4K2A inh 4 and rTrxR1 inhibitor 19%.
Screening N#Cc1c(Cl)nc(N/N=C/c2ccccc2)c(Cl)c1Cl returned FBPA coupling cs -6, Giardia kill -15, TrxR1 substrate 3%, GALK inhibitor 0%, PI4K2A inh -3 and rTrxR1 inhibitor 3%.
For Oc1ccc(/C=N/N=C/c2ccc(O)c(O)c2)cc1O the results were FBPA coupling cs -4, Giardia kill -8, TrxR1 substrate -7%, GALK inhibitor -2%, PI4K2A inh 0 and rTrxR1 inhibitor -10%.
For O=C(C[n+]1cnn(CC(=O)c2ccc(Cl)cc2Cl)c1)c1ccc([N+](=O)[O-])cc1 the results were FBPA coupling cs -2, Giardia kill 0, TrxR1 substrate -7%, GALK inhibitor 0%, PI4K2A inh -3 and rTrxR1 inhibitor 50µM*.
For CC(=O)c1cccc(OCc2cc(C(=O)N3C[C@@H](C)O[C@@H](C)C3)no2)c1 the results were FBPA coupling cs -1, Giardia kill 17, TrxR1 substrate 6%, GALK inhibitor 0%, PI4K2A inh 9 and rTrxR1 inhibitor 10µM*.
For COc1ccc2nc(NC(=O)c3ccc([N+](=O)[O-])o3)sc2c1 the results were FBPA coupling cs 2, Giardia kill -97*, TrxR1 substrate 6%[57.1 µM], GALK inhibitor -8%, PI4K2A inh -3 and rTrxR1 inhibitor -2%[57.1 µM].

From PubChem BioAssay
